Most compounds without a hit are left out; they make up all but 31% or so of the library.
CYP2C9 activ: human CYP2C9 activators, primary screen, biochemical, luminescence; Cytochrome P450 2C9 (Homo sapiens), P11712; activation factor at 5 µM; recombinant CYP2C9, luciferin-H conversion; active compounds read high; factor 1 = untreated enzyme, 0 = blocked; hit rate 1.4% among 96,000; AID 1024, 2008;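 active = activation factor of 2 or more for CYP2C9 at a 5 µM dose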;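 also: 0 = sulfaphenazole-blocked wells and 1 = vehicle-only wells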
Target sequence (P11712 whole entry, looked up): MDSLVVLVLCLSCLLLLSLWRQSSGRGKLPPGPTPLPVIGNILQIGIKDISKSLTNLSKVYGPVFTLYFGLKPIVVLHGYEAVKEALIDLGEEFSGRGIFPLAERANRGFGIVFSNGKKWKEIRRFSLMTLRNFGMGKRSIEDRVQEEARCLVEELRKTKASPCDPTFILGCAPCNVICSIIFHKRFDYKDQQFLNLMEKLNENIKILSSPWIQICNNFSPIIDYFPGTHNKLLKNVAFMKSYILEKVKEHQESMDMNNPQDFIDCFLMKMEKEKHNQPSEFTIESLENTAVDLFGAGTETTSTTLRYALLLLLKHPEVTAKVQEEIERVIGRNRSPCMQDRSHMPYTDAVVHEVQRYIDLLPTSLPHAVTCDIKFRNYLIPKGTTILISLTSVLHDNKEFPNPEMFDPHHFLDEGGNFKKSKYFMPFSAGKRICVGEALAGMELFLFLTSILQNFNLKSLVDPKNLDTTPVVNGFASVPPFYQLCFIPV
CYP2C19 act: human CYP2C19 activators, primary screen, biochemical, luminescence; 96,000 tested, under 10 active; activation factor at 5 µM; recombinant CYP2C19, luciferin-H EGE luminescence; active compounds read high; 0 = fully inhibited enzyme, 1 = untreated enzyme;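 active = activation factor of at least 2 at 5 µM in the primary screen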;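 also: 0 = wells with 2.5 mM tranylcypromine and 1 = vehicle-only wells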
CYP2C19 inh: blockers of cytochrome P450 2C19 activity – biochemical, luminescence, ADME assay, primary screen | P33261 | CYP2C19 Supersomes, luciferin-H EGE luminescence, 30 min | inhibition, % at 5 µM | hit rate 21% among 96,000;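 active = CYP2C19 inhibition above a set limit at 5 µM in the primary screen, cut at about 50% in these data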;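 also: plate controls were negative control wells for no effect and 2.5 mM tranylcypromine positive control for full effect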
CYP2C9 inhib: blockers of cytochrome P450 2C9 activity – biochemical, luminescence, ADME assay, primary screen | P11712 | CYP2C9 Supersomes, luciferin-H conversion | inhibition, % at 5 µM | hit rate 20% among 96,000 | AID 777, 2007;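 active = blocking of liver enzyme CYP2C9 beyond about 50% at 5 µM, limit read from the data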
The depositor's hits bear a star.

`Cc1cccc(NC(NC(=O)c2cccnc2)C(Cl)(Cl)Cl)c1` (stereo not drawn) gave CYP2C9 activ 0.2, CYP2C19 act 0.5, CYP2C19 inh 48 and CYP2C9 inhib 83*.
`O=C(NCc1ccccc1)C1CCN(S(=O)(=O)c2cccc3cccnc23)CC1` gave CYP2C9 activ 1.6, CYP2C19 act 1, CYP2C19 inh -3 and CYP2C9 inhib -57.
Screening COc1ccc(-n2nnnc2-c2ccccc2)cc1 returned CYP2C9 activ 0.6, CYP2C19 act 0.2, CYP2C19 inh 76* and CYP2C9 inhib 35.
For CC(=C/C(=O)O)/C=C/c1cccs1 the results were CYP2C9 activ 1, CYP2C19 act 1, CYP2C19 inh -3 and CYP2C9 inhib -2.
Screening COc1ccc(CSc2nnnn2-c2ccccc2)cc1 returned CYP2C9 activ 0.1, CYP2C19 act 0, CYP2C19 inh 96* and CYP2C9 inhib 89*.
Screening COc1ccc(C2=NOC3(CC(=O)N(c4ccc5ccccc5c4)C3=O)C2)c(OC)c1 (stereo not drawn) returned CYP2C9 activ 0.9, CYP2C19 act 1, CYP2C19 inh -2 and CYP2C9 inhib 5.
`COc1ccc(C2=CC(c3c(C)nn(-c4ccccc4)c3Cl)n3nnnc3N2)cc1OC` (stereo not drawn) gave CYP2C9 activ 0.1, CYP2C19 act 0.1, CYP2C19 inh 91* and CYP2C9 inhib 93*.
`N#C/C(=C\c1ccc(O)c(O)c1)S(=O)(=O)c1ccccc1` gave CYP2C9 activ 0.6, CYP2C19 act 0.6, CYP2C19 inh 41 and CYP2C9 inhib 40.
For Cc1ccc(SC(C)c2nc(-c3cccnc3)no2)cc1 (stereo not drawn) the results were CYP2C9 activ 0.2, CYP2C19 act 0.3, CYP2C19 inh 67* and CYP2C9 inhib 82*.
Screening CCC(C)NC(=O)C1=C(C)C(=O)OC12CCC(C)CC2 (stereo not drawn) returned CYP2C9 activ 0.6, CYP2C19 act 0.2, CYP2C19 inh 82* and CYP2C9 inhib 39.
Cc1cc(C(=O)NCCC(c2ccccc2)c2ccccc2)c(C)o1 was read as CYP2C9 activ 0, CYP2C19 act 0.1, CYP2C19 inh 93* and CYP2C9 inhib 98*.
Screening CCOC(=O)N1CCC(NC(=O)c2cccnc2SC)CC1 returned CYP2C9 activ 1.1, CYP2C19 act 0.8, CYP2C19 inh 18 and CYP2C9 inhib -13.
Screening CCn1c(SCc2cccnc2)nnc1-c1c[nH]c2ccccc12 returned CYP2C9 activ 0.5, CYP2C19 act 0.1, CYP2C19 inh 89* and CYP2C9 inhib 45.
O=C(COc1ccccc1)Nn1cnc2ccccc21 was read as CYP2C9 activ 1, CYP2C19 act 1.1, CYP2C19 inh -12 and CYP2C9 inhib -1.
For COc1ccc(Oc2nc(-c3ccccc3)ncc2S(=O)(=O)c2ccccc2)cc1 the results were CYP2C9 activ 0.9, CYP2C19 act 0.9, CYP2C19 inh 7 and CYP2C9 inhib 8.
For COC(=O)[C@@H](NC(=O)N(C1CCCCC1)C1CCCCC1)C(C)C the results were CYP2C9 activ 0.7, CYP2C19 act 0.8, CYP2C19 inh 17 and CYP2C9 inhib 30.
`CC(=O)Nc1c(O)nc(SCC(=O)Nc2ccc(C(C)=O)cc2)[nH]c1=O` gave CYP2C9 activ 1.1, CYP2C19 act 1.1, CYP2C19 inh -14 and CYP2C9 inhib -12.
For CCOC(=O)c1c(C)[nH]c(C(=O)COC(=O)c2ccc(F)c(S(=O)(=O)N3CCOCC3)c2)c1C the results were CYP2C9 activ 0.8, CYP2C19 act 1.1, CYP2C19 inh -7 and CYP2C9 inhib 20.
For COCCn1nnnc1C(c1cccs1)N1CCN(c2cc(C)ccc2C)CC1 (stereo not drawn) the results were CYP2C9 activ 0.4, CYP2C19 act 0.6, CYP2C19 inh 38 and CYP2C9 inhib 62*.
For Cc1cc(NC(=O)c2cn(C3CCCCC3)c(=O)c3c2c2ccccc2n3C)no1 the results were CYP2C9 activ 0.2, CYP2C19 act 0.4, CYP2C19 inh 60* and CYP2C9 inhib 84*.
For O=C(CNS(=O)(=O)/C=C/c1ccccc1)OCC(=O)N1CCC(Cc2ccccc2)CC1 the results were CYP2C9 activ 0.5, CYP2C19 act 0.8, CYP2C19 inh 24 and CYP2C9 inhib 52*.
`CCOC(=O)C(C)n1cnc2c(nnn2-c2cccc(Cl)c2)c1=O` (stereo not drawn) gave CYP2C9 activ 2*, CYP2C19 act 1.1, CYP2C19 inh -7 and CYP2C9 inhib -96.
For CC1(C)CC(=O)C2=C(C1)N(c1ccc(F)cc1)C(N)=C(C#N)C2c1cccs1 (stereo not drawn) the results were CYP2C9 activ 0.9, CYP2C19 act 1, CYP2C19 inh -2 and CYP2C9 inhib 10.
Screening Cc1cccc2cc(C(c3nnnn3CC3CCCO3)N3CCCc4ccccc43)c(=O)[nH]c12 (stereo not drawn) returned CYP2C9 activ 0.4, CYP2C19 act 0.7, CYP2C19 inh 28 and CYP2C9 inhib 56*.
Cc1ccc(S(=O)(=O)N2CCN(C(=O)CSC3CCCC3)CC2)c(C)c1 was read as CYP2C9 activ 1.4, CYP2C19 act 0.2, CYP2C19 inh 76* and CYP2C9 inhib -39.
Screening Nc1nnc(SCC(=O)N2CCN(Cc3ccccc3)CC2)s1 returned CYP2C9 activ 0.5, CYP2C19 act 0.3, CYP2C19 inh 68* and CYP2C9 inhib 53*.
For CCOC(=O)C1CCCN(C(=S)Nc2cc(C)cc(C)c2)C1 (stereo not drawn) the results were CYP2C9 activ 0.9, CYP2C19 act 0.3, CYP2C19 inh 70* and CYP2C9 inhib 13.
For Cc1ccc(C(C(=O)NCCc2ccccc2)N(C(=O)c2csnn2)C2CC2)o1 (stereo not drawn) the results were CYP2C9 activ 0.8, CYP2C19 act 0.6, CYP2C19 inh 40 and CYP2C9 inhib 23.
Screening COc1ccc(C2NC(=O)c3ccccc3N2)cc1OC (stereo not drawn) returned CYP2C9 activ 1, CYP2C19 act 0.9, CYP2C19 inh 9 and CYP2C9 inhib -1.
COCc1cc(=O)n2[nH]c(C)nc2n1 was read as CYP2C9 activ 1.1, CYP2C19 act 1, CYP2C19 inh 0 and CYP2C9 inhib -10.
Screening CCOC(=O)CN1C(=O)COc2ccc(Cl)cc21 returned CYP2C9 activ 1, CYP2C19 act 0.9, CYP2C19 inh 6 and CYP2C9 inhib 1.
